PubChem BioAssay (EPA / NIEHS)
Calls of active or inactive are those of the source. How the source made its calls: active means hit-call score of the fitted dose curve at least 0.9, where 1 is the maximum; inactive means score below 0.9.

Legend:
[1] = read-out: Matrix Metallopeptidase 1 (MMP1), MMP1 (gene 4312); assay: BSK_BE3C_MMP1: BioMAP Diversity Plus: BE3C Assay for Matrix Metallopeptidase 1 (MMP1) Biomarker Activity (AID 2283024); conditions: primary human bronchial epithelial cells; actives raise or lower the signal
Summary of the method: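 ELISA measurement of MMP-1 after 24 h compound exposure of primary human bronchial epithelial cells. Changes in either direction fitted relative to DMSO; parallel SRB staining checked overt cytotoxicity.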

[2] = BSK_4H_SRB: Viability Assessment in the BioMAP Diversity Plus: 4H Assay (AID 2283027); conditions: primary human endothelial cells (HUVEC);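 further: cells exposed to compound for 24 h before staining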;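 on AC50: curves fitted both ways versus DMSO so AC50 may be loss or gain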
Summary of the method: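 HUVEC, 24 h post-dose; 10% TCA fix, 0.1% SRB stain, A560 nm. Total protein = overt cytotoxicity, parallel to biomarker read. Bidirectional fit vs DMSO baseline.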

[3] = BSK_BE3C_SRB: Viability Assessment in the BioMAP Diversity Plus: BE3C Assay (AID 2283028); conditions: primary human bronchial epithelial cells;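 on AC50: fitted both ways so AC50 may mark signal gain or loss versus DMSO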
Summary of the method: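 Primary human bronchial epithelium; chemical dosing, 24 h; 10% TCA fix, 0.1% SRB stain, A560; bidirectional fit vs DMSO baseline.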

[4] = read-out: Thrombomodulin, THBD (gene 7056); assay: BSK_3C_Thrombomodulin: BioMAP Diversity Plus: 3C Assay for Thrombomodulin Biomarker Activity (AID 2283029); conditions: primary human endothelial cells (HUVEC); actives raise or lower the signal
Summary of the method: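 ELISA measurement of thrombomodulin on HUVEC surface 24 h after chemical dosing; activity fitted in both directions relative to DMSO vehicle.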

[5] = read-out: Urokinase-type plasminogen activator receptor (uPAR), PLAUR (gene 5329); assay: BSK_4H_uPAR: BioMAP Diversity Plus: 4H Assay for Urokinase-type plasminogen activator receptor (uPAR) Biomarker Activity (AID 2283030); conditions: primary human endothelial cells (HUVEC); actives raise or lower the signal
Summary of the method: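 HUVEC, 24 h post-dose; uPAR by ELISA; bidirectional fit vs DMSO baseline.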

[6] = read-out: Human Leukocyte Antigen - DR isotype (HLADR), HLA-DRA (gene 3122); assay: BSK_BE3C_HLADR: BioMAP Diversity Plus: BE3C Assay for Human Leukocyte Antigen - DR isotype (HLADR) Biomarker Activity (AID 2283032); conditions: primary human bronchial epithelial cells; actives raise or lower the signal
Summary of the method: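 Cell-surface HLA-DR ELISA readout at 24 h after dosing in the BE3C primary human lung bronchial epithelial system; gain or loss of signal against DMSO, with parallel sulforhodamine B staining of total protein for overt cytotoxicity.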

[7] = read-out: Vascular cell adhesion molecule 1 (VCAM1), VCAM1 (gene 7412); assay: BSK_4H_VCAM1: BioMAP Diversity Plus: 4H Assay for Vascular cell adhesion molecule 1 (VCAM1) Biomarker Activity (AID 2283033); conditions: primary human endothelial cells (HUVEC); actives raise or lower the signal
Summary of the method: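 VCAM-1 ELISA read 24 h after chemical dosing of HUVEC in the BioMAP 4H system, with gain or loss of signal fitted relative to DMSO. Parallel SRB staining (560 nm) checked overt cytotoxicity.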

[8] = read-out: Interferon-gamma inducible Protein 10 (IP10), CXCL10 (gene 3627); assay: BSK_BE3C_IP10: BioMAP Diversity Plus: BE3C Assay for Interferon-gamma inducible Protein 10 (IP10) Biomarker Activity (AID 2283034); conditions: primary human bronchial epithelial cells; actives raise or lower the signal
Summary of the method: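 IP-10 quantified by ELISA in human primary bronchial epithelial cell cultures at 24 hours post-dosing. Gain or loss of signal fitted relative to DMSO; parallel SRB staining assessed overt cytotoxicity.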

[9] = read-out: Monokine induced gamma interferon (MIG), CXCL9 (gene 4283); assay: BSK_BE3C_MIG: BioMAP Diversity Plus: BE3C Assay for Monokine induced gamma interferon (MIG) Biomarker Activity (AID 2283035); conditions: primary human bronchial epithelial cells; actives raise or lower the signal
Summary of the method: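 Dose cells (human primary bronchial epithelial), incubate 24 h, quantify MIG by ELISA, then fit concentration–response in both directions relative to DMSO control.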

[10] = read-out: Plasminogen activator inhibitor-1 (PAI1), SERPINE1 (gene 5054); assay: BSK_BE3C_PAI1: BioMAP Diversity Plus: BE3C Assay for Plasminogen activator inhibitor-1 (PAI1) Biomarker Activity (AID 2283037); conditions: primary human bronchial epithelial cells; actives raise or lower the signal
Summary of the method: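 PAI-1 was measured by ELISA in human primary bronchial epithelial cultures 24 h after chemical dosing, with cytotoxicity checked by SRB total-protein staining in parallel cultures. Activity was fitted in both directions relative to DMSO.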

[11] = read-out: urokinase plasminogen activator (uPA), PLAU (gene 5328); assay: BSK_BE3C_uPA: BioMAP Diversity Plus: BE3C Assay for urokinase plasminogen activator (uPA) Biomarker Activity (AID 2283038); conditions: primary human bronchial epithelial cells; actives raise or lower the signal
Summary of the method: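 ELISA read-out of uPA in human lung primary bronchial epithelial cultures, 24 h post-dosing. Gain or loss of signal fitted bidirectionally relative to DMSO baseline; cytotoxicity checked in parallel cultures via SRB total protein stain.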

[12] = read-out: Urokinase-type plasminogen activator receptor (uPAR), PLAUR (gene 5329); assay: BSK_BE3C_uPAR: BioMAP Diversity Plus: BE3C Assay for Urokinase-type plasminogen activator receptor (uPAR) Biomarker Activity (AID 2283039); conditions: primary human bronchial epithelial cells; actives raise or lower the signal
Summary of the method: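 uPAR levels were measured by ELISA after 24 h compound treatment of primary human bronchial epithelial cells, fitted in both directions relative to DMSO. Parallel SRB staining served as the cytotoxicity read-out.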

[13] = read-out: Interleukin-6 (IL6), IL6 (gene 3569); assay: BSK_CASM3C_IL6: BioMAP Diversity Plus: CASM3C Assay for Interleukin-6 (IL6) Biomarker Activity for (AID 2283040); conditions: primary human coronary artery smooth muscle cells; actives raise or lower the signal
[14] = read-out: Tissue plasminogen activator (tPA), PLAT (gene 5327); assay: BSK_BE3C_tPA: BioMAP Diversity Plus: BE3C Assay for Tissue plasminogen activator (tPA) Biomarker Activity (AID 2283041); conditions: primary human bronchial epithelial cells; actives raise or lower the signal
Summary of the method: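 tPA measured by ELISA 24 h after dosing human primary bronchial epithelial cells (BE3C system). Changes in either direction were fitted against DMSO. Parallel cultures were stained with SRB to flag overt cytotoxicity.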

[15] = read-out: Interleukin-8 (IL8), CXCL8 (gene 3576); assay: BSK_CASM3C_IL8: BioMAP Diversity Plus: CASM3C Assay for Interleukin-8 (IL8) Biomarker Activity (AID 2283042); conditions: primary human coronary artery smooth muscle cells; actives raise or lower the signal;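 further: IL-8 protein level quantified by ELISA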
[16] = read-out: Human Leukocyte Antigen - DR isotype (HLADR), HLA-DRA (gene 3122); assay: BSK_CASM3C_HLADR: BioMAP Diversity Plus: CASM3C Assay for Human Leukocyte Antigen - DR isotype (HLADR) Biomarker Activity (AID 2283043); conditions: primary human coronary artery smooth muscle cells; actives raise or lower the signal;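 further: cell-surface HLA-DR protein level quantified by ELISA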
[17] = read-out: Macrophage colony-stimulating factor (MCSF), CSF1 (gene 1435); assay: BSK_CASM3C_MCSF: BioMAP Diversity Plus: CASM3C Assay for Macrophage colony-stimulating factor (MCSF) Biomarker Activity (AID 2283044); conditions: primary human coronary artery smooth muscle cells; actives raise or lower the signal;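 further: M-CSF protein amount quantified by ELISA after 24 h exposure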
[18] = read-out: Low-density lipoprotein receptor (LDLR), LDLR (gene 3949); assay: BSK_CASM3C_LDLR: BioMAP Diversity Plus: CASM3C Assay for Low-density lipoprotein receptor (LDLR) Biomarker Activity (AID 2283045); conditions: primary human coronary artery smooth muscle cells; actives raise or lower the signal;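 further: LDLR protein level on the cell surface quantified by ELISA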
[19] = read-out: Monocyte Chemoattractant Protein-1 (MCP1), CCL2 (gene 6347); assay: BSK_CASM3C_MCP1: BioMAP Diversity Plus: CASM3C Assay for Monocyte Chemoattractant Protein-1 (MCP1) Biomarker Activity (AID 2283046); conditions: primary human coronary artery smooth muscle cells; actives raise or lower the signal;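 further: MCP-1 level quantified by ELISA 24 h after dosing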
[20] = BSK_CASM3C_Proliferation: Cell Proliferation Assessment in the BioMAP Diversity Plus: CASM3C Assay (AID 2283047); conditions: primary human coronary artery smooth muscle cells;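 further: sulforhodamine B total protein stain as relative cell number at 560 nm; sub-confluent cells exposed 48 h before staining; fitted both ways against DMSO so gain or loss of cell number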

Measured: AC50

Sc1nc2ccccc2s1
inactive: all assays above

CCC(C)=NO
inactive: all assays above

CC(C)CC(=O)CC(C)CC(C)C (stereo not given)
active: [1] 20 µM | [2] 33.7 µM | [4] 20 µM | [5] 30.9 µM | [6] 36 µM | [7] 39.2 µM | [8] 36.9 µM | [9] 34.6 µM | [10] 37.4 µM | [12] 34.9 µM | [13] 20 µM | [14] 29.4 µM | [16] 27.3 µM | [17] 34.6 µM | [19] 34 µM | [20] 32 µM
inactive: [3] | [11] | [15] | [18]

COC(=O)/C=C\C(=O)OC
active: [6] 10.7 µM | [7] 17.7 µM | [8] 20 µM | [16] 5.11 µM
inactive: all other assays above

CN(C)c1ccc(C(c2ccccc2)c2ccc(N(C)C)cc2)cc1
active: [1] 5.54 µM | [2] 4.33 µM | [7] 20 µM | [8] 10.7 µM | [10] 10.9 µM | [13] 9.64 µM | [14] 6.47 µM | [20] 9.42 µM
inactive: all other assays above

Cc1cccnc1
inactive: all assays above

CCCCCCCCCCC1CO1 (stereo not given)
active: [2] 30 µM | [5] 30.1 µM | [6] 31.2 µM | [7] 33.8 µM | [8] 30.6 µM | [19] 6.3 µM
inactive: all other assays above

CN(C)CCC(c1ccc(Cl)cc1)c1ccccn1 (stereo not given)
active: [7] 0.756 µM
inactive: all other assays above

Cc1cc(-n2nc3ccc(Cl)cc3n2)c(O)c(C(C)(C)C)c1
active: [5] 1.37 µM
inactive: all other assays above

CN(C)Cc1cc(C(C)(C)C)c(O)c(C(C)(C)C)c1
inactive: all assays above

O=C(C(=O)c1ccccc1)c1ccccc1
active: [1] 0.048 µM
inactive: all other assays above

CCCCCCCCCCCCCCCCCC[N+](C)(C)C
active: [1] 6.82 µM | [2] 1.34 µM | [3] 3.49 µM | [4] 2.9 µM | [6] 2.52 µM | [7] 1.42 µM | [8] 2.69 µM | [9] 3.82 µM | [11] 7.3 µM | [13] 8.51 µM | [14] 1.32 µM | [15] 9.19 µM | [16] 3.33 µM | [17] 3.45 µM | [19] 3.5 µM | [20] 2.09 µM
inactive: [5] | [10] | [12] | [18]

CCCCCCC(O)CCCCCCCCCCC(=O)OC (stereo not given)
active: [1] 3.22 µM | [8] 9.22 µM
inactive: all other assays above
